A short description of test [1]: rapamycin-like changes in RPL19A-GFP expression – cell-based, S. cerevisiae, multiplex flow cytometry, primary screen (AID 1862; in the data active means percent of DMSO control GFP below about 86%;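 further: lower values mimic rapamycin by blocking the RPL19A rise seen in DMSO cells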). The following applies: S. cerevisiae RPL19A-GFP strain, flow cytometry fluorescence, 3 h; at 10 µM; stronger effect = lower value. On the technique in general: A flow cytometer gives signals particle by particle.
Test [2] in a line: TOR pathway GLN3 branch reporter MEP2-GFP changes – S. cerevisiae, multiplex flow cytometry, primary screen (AID 1867;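 active means GFP response, as percent of the DMSO control, above the screen-wide mean plus 3 SD, about 139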;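 further: median GFP channel fluorescence of barcode-gated MEP2-GFP cells measured by flow cytometry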). The following applies: S. cerevisiae MEP2-GFP strain, 3 h, at 10 µM, stronger effect = higher value.
Test [3] in a line: TOR pathway RTG branch CIT2 reporter changes – S. cerevisiae, GFP fusion, multiplex flow cytometry, primary screen (AID 1870;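 active means percent response above a set limit, the screen-wide mean plus 3 SD, cut at about 130% in these data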;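 further: barcoded CIT2-GFP strain pooled with four other GFP strains with rapamycin as positive control; median GFP fluorescence per well over plate mean of DMSO wells so 100% = DMSO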). The following applies: S. cerevisiae CIT2-GFP expression, 3 h, at 10 µM, stronger effect = higher value.
Test [4] in a line: TOR pathway LAP4-GFP level changes – S. cerevisiae, multiplex flow cytometry, primary screen (AID 1873;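 active means GFP signal, as percent of the solvent control, above the screen mean plus 3 SD, about 149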). The following applies: S. cerevisiae LAP4-GFP expression, 3 h, at 10 µM, stronger effect = higher value.
A short description of test [5]: yeast AGP1-GFP level changes, GLN3 branch – cell-based, multiplex flow cytometry, S. cerevisiae, primary screen (AID 1887;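 active means GFP signal above the screen-wide mean plus 3 SD, that is over about 124.5% of the solvent control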;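 further: AGP1-GFP fusion strain of S. cerevisiae within a five-strain barcoded multiplex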). The note with it: 3 h, at 10 µM, stronger effect = higher value.
Test [6] can be described thus: reduced mouse 2C T cell binding to pMHC/ICAM-1 vesicles – MLPCN validation set, flow cytometry, LFA-1/ICAM-1 modulator project, pilot screen (AID 2523;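 active means response below a set limit, under 55% cells CD8-positive and vesicle-bound, and CD8 cells' 90th-percentile brightness under 279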;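 on vesicle binding response: mean PE anti-B7-1 fluorescence of CD8+ cells relative to row control; 100% = QL9-loaded vesicles with DMSO vehicle in the same plate row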). The following applies: 2C mouse CD8+ T cells, at 7 µM, stronger effect = lower value; double positive events: measured here: CD8+/vesicle+ event percentage.
Test [7] has as its target Integrin beta-1 (Homo sapiens) + Integrin alpha-4 (Homo sapiens) (UniProt P13612+P05556). The experiment in a line: alpha4beta1 integrin LIBS antibody binding reduction – U937 cells, HUTS-21 mAb, flow cytometry, validation set, VLA-4 allosteric modulator project, pilot screen (AID 2674;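 active means inhibition above 50%, about 3 SD of the validation set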;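 further: antibody binding induced by the VLA-4 ligand LDV present at three times its Kd; 0% = LDV ligand with antibody and no compound and 100% = antibody without LDV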). The following applies: HUTS-21 LIBS mAb binding, at 6.7 µM, stronger effect = higher value.
Test [8] in a line: calorie-restriction mimetic ROS inhibitors, yeast – validation compound set, pilot screen (AID 2706;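 active means superoxide response below 65% of plate, a cut near 3 SD across the whole screen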;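 further: yeast exposed to compound for one week at 30 degrees C before staining; 100% = mean of all compound wells on the same plate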). The note with it: S. cerevisiae aging, superoxide DHE fluorescence; at 10 µM; stronger effect = lower value.
In test [9] the target is Beta-adrenergic receptor kinase 1 (Homo sapiens) (UniProt P25098). Briefly: GRK2 binders displacing RNA aptamer, biochemical, validation, human GRK2, bead flow cytometry (AID 488806;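 active means aptamer binding inhibition above 30%, about 3 SD of noise from non-fluorescent compounds; inactive means inhibition at or below 30%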). The note with it: bead-bound GRK2, FAM-aptamer displacement, at 10 µM, stronger effect = higher value.
The target in test [10] is Beta-2 adrenergic receptor (Homo sapiens) (UniProt P07550). The experiment in a line: agonist-induced loss of surface beta2AR – cell-based, FAP fluorogen, flow cytometry, validation set, pilot screen (AID 504459;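 active means percent response above 42, roughly 3 SD of non-fluorescent test compounds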;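 further: agonist-driven loss of surface beta2AR via internalization measured by FAP dye flow cytometry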). The following applies: Am2.2-beta2AR cells, at 10 µM, stronger effect = higher value.
The target in test [11] is AP-2 complex subunit beta (Homo sapiens) (UniProt P63010). The experiment in a line: beta-arrestin/AP2 interaction blockers – biochemical, validation set, GST-AP2 beads, flow cytometry, pilot screen (AID 504541;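 active means inhibition above 54%, about 3 SD of non-fluorescent compounds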;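 further: AP2 carries R879A mutation and is captured from E. coli lysate; bead-bound FITC arrestin peptide fluorescence measuring arrestin peptide binding to AP2; 0% = DMSO wells and 100% = excess unlabeled arrestin peptide control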). The following applies: FITC arrestin peptide, at 10 µM, stronger effect = higher value.
The nature of test [12]: cytosolic pH regulators acting via V-ATPase – S. cerevisiae, pHLuorin, HTS validation (AID 504600; in the data active means response above about 15%;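 further: plate controls were DMSO for no effect and reference compound for full effect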). The following applies: V-ATPase proton transport, at 10 µM, stronger effect = higher value.
The test system of test [13] is anti-desmoglein-3 scFv antibody binding to human DSG3. The experiment in a line: blockers of pathogenic pemphigus antibody–desmoglein-3 binding – biochemical, validation compound set, bead-based, flow cytometry, pilot screen (AID 588368;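 active means binding below the plate cutoff, the plate median minus 3 SD, with a reading above zero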;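 further: signal is the median channel fluorescence of bead-bound GFP antibody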). The following applies: Protein G beads, DSG3-Fc, scFv-GFP binding, at 10 µM, stronger effect = lower value.
The subject of test [14] is Botulinum neurotoxin type F light chain protease (Clostridium botulinum). The experiment in a line: Clostridium botulinum type F light chain protease inhibitors, microsphere substrate cleavage, validation (AID 588459). The following applies: multiplex microsphere protease substrate cleavage assay, flow cytometry; at 10 µM; stronger effect = higher value.
The target in test [15] is Botulinum neurotoxin type A (Clostridium botulinum) (UniProt P0DPI0). The experiment in a line: BoNT/A light chain protease inhibitors, biochemical, multiplex microsphere flow cytometry, validation set (AID 588460). The following applies: at 10 µM, stronger effect = higher value.
The target in test [16] is Lethal factor (Bacillus anthracis) (UniProt P15917). Briefly: Bacillus anthracis lethal factor inhibition, microsphere flow cytometry protease assay, validation at 10 µM (AID 588461). The following applies: multiplex microsphere protease cleavage assay, stronger effect = higher value.
Test [17] in a line: Nile Red efflux blockade in pump-expressing yeast – validation compound set, multiplex, phenotypic, pilot screen (AID 588506;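 active means efflux inhibition above 0.42, the validation set average plus 4 SD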;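 further: Nile Red retained in cells so higher fluorescence means more efflux inhibition; 0 = negative control wells and 1 = enniatin B 25 µM full block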). The following applies: S. cerevisiae pump-expressing triplex, Nile Red efflux flow cytometry; at 10 µM; stronger effect = higher value.
Test [18] has as its target ATP-binding cassette sub-family B member 6 (Homo sapiens) (UniProt Q9NP58). Briefly: blockers of ABCB6-driven porphyrin uptake – K562-ABCB6 cells, flow cytometry, validation set, pilot screen (AID 588550;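 active means inhibition above the screen-wide mean plus 3 SD, about 51%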;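 further: 0% = DMSO wells and 100% = benzethonium chloride 70 µM positive control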). The note with it: K562-ABCB6 porphyrin accumulation, 1 h, at 10 µM, stronger effect = higher value.
Test [19] in a line: AML differentiation inducers, ER-HoxA9 marrow cells – cell-based, GFP/MAC1 double positive, flow cytometry, validation set, primary screen (AID 588685;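 active means differentiation response of at least 50%, scaled between solvent and reference control, from cells with both markers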;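 further: compound exposure lasts four days before antibody staining and flow analysis; 0% = DMSO wells and 100% = 5 µM fulvestrant positive control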). The note with it: stronger effect = higher value.
Test [20] addresses GTPase HRas (Homo sapiens) (UniProt P01112). The experiment in a line: Ras wt fluorescent GTP loading blockade – biochemical, wildtype, multiplex bead flow cytometry, dose response (AID 1335;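 active means fitted half-maximal concentration within 10 nM to 100 µM, steepness 0.5 to 2, significant signal drop, low assay interference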). The note with it: bead-based flow cytometry, Bodipy-GTP binding to GST-Ras; at 100 µM (top of the series).

Several values for one entry are separate records, joined by “and”; a condition that tells them apart may be missing. Identical values can stand only once. Results filed as inconclusive are left out. Activity calls are given as the source filed them. Unless noted, how the calls were made is not given here.

Sequence of Beta-adrenergic receptor kinase 1 (Homo sapiens) (P25098 whole entry, looked up): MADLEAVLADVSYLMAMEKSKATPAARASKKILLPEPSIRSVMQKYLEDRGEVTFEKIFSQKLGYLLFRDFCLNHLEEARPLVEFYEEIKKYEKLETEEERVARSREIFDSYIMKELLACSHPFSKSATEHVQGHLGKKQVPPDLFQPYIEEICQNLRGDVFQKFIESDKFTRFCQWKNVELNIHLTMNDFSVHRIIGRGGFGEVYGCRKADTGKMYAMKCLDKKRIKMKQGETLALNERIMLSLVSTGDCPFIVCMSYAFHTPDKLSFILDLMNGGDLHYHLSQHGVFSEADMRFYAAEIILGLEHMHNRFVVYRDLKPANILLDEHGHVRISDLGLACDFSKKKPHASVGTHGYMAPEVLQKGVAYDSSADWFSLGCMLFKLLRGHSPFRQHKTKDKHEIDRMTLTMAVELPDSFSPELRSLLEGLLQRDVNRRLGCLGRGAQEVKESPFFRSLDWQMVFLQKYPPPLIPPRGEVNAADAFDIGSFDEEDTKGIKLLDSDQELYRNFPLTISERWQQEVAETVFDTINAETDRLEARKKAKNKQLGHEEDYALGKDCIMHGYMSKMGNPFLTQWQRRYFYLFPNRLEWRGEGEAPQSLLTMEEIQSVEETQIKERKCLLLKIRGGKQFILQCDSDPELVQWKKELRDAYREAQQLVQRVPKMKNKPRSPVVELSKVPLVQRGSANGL
Sequence of Botulinum neurotoxin type A (Clostridium botulinum) (P0DPI0 whole entry, looked up): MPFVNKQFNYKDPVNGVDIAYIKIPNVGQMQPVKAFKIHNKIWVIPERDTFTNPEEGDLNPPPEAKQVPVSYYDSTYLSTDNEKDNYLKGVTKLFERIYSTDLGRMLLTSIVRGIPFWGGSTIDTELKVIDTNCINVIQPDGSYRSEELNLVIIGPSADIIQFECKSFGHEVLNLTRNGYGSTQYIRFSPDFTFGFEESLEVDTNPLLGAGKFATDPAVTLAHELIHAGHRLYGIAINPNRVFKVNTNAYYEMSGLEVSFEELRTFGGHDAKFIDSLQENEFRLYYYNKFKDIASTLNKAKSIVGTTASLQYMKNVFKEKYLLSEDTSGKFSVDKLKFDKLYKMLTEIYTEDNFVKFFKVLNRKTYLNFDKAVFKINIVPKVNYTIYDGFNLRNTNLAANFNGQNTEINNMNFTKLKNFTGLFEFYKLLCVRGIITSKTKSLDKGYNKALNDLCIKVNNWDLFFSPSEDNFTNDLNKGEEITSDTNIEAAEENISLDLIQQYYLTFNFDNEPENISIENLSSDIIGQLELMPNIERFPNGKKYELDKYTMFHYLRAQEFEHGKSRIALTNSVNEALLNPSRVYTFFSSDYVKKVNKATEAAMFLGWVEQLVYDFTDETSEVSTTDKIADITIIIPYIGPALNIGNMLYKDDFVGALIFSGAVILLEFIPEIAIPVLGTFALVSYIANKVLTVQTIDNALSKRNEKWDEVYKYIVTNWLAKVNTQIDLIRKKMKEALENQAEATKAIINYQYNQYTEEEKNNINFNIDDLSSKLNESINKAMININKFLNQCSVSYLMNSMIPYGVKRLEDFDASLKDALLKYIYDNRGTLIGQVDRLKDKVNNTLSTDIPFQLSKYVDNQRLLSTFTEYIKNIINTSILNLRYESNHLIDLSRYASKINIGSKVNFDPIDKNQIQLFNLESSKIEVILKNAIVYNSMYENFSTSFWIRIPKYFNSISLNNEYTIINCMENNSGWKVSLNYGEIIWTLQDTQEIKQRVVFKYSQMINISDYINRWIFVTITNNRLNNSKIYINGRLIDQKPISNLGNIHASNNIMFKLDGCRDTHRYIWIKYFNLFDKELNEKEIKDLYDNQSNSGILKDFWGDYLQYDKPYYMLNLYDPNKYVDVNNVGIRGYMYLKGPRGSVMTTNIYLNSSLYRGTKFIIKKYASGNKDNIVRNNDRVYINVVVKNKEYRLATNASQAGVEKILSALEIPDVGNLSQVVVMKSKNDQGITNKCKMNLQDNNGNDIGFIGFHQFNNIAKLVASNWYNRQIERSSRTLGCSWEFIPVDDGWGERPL
Sequence of Integrin beta-1 (Homo sapiens) + Integrin alpha-4 (Homo sapiens) (P05556 whole entry, looked up): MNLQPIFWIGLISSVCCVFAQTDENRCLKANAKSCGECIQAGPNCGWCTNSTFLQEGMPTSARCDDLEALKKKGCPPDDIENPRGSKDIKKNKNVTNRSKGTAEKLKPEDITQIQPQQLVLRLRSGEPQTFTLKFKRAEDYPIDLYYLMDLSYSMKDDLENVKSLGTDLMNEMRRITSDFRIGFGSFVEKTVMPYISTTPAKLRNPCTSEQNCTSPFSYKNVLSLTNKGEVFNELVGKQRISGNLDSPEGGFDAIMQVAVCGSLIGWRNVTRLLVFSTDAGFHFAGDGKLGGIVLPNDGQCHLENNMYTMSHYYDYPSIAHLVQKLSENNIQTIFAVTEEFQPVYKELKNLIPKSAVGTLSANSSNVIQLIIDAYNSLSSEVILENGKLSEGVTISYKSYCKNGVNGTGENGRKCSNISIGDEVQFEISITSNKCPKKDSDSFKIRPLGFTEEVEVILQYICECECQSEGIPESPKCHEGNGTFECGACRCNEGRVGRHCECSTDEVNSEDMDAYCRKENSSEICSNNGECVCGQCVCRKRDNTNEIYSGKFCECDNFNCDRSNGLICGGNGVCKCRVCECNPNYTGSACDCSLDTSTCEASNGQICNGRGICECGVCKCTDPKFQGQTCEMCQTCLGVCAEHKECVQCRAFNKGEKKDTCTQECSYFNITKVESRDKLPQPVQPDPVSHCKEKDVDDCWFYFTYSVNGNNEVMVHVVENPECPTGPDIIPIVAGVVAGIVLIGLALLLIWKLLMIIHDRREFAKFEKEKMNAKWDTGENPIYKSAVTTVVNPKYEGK
Sequence of Integrin beta-1 (Homo sapiens) + Integrin alpha-4 (Homo sapiens) (P13612 whole entry, looked up): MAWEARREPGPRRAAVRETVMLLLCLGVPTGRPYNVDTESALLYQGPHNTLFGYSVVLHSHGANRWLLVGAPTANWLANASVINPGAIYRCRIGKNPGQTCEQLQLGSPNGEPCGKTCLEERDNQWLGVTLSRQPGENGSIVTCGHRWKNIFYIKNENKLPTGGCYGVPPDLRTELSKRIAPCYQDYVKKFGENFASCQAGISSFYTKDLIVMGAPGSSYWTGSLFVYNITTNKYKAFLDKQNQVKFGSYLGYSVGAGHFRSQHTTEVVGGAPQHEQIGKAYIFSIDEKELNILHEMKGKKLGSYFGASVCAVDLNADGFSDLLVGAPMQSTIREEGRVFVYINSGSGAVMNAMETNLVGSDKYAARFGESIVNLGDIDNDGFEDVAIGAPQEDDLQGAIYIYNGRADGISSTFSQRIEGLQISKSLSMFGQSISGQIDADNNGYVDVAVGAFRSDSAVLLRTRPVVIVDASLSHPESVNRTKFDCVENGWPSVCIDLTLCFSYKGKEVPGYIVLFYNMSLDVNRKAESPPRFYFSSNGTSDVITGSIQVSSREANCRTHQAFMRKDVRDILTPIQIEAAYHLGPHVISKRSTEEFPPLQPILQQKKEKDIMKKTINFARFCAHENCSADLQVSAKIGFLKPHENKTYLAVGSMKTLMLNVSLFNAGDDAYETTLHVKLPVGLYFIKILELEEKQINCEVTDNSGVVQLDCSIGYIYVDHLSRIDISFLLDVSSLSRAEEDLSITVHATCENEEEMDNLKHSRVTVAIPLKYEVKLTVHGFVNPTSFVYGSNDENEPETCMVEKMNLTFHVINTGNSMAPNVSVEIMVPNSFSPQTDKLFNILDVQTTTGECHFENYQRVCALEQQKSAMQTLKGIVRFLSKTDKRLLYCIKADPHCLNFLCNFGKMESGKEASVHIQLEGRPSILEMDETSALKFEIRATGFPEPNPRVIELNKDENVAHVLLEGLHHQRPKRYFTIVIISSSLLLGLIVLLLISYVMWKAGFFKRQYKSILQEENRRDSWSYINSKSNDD
Sequence of ATP-binding cassette sub-family B member 6 (Homo sapiens) (Q9NP58 whole entry, looked up): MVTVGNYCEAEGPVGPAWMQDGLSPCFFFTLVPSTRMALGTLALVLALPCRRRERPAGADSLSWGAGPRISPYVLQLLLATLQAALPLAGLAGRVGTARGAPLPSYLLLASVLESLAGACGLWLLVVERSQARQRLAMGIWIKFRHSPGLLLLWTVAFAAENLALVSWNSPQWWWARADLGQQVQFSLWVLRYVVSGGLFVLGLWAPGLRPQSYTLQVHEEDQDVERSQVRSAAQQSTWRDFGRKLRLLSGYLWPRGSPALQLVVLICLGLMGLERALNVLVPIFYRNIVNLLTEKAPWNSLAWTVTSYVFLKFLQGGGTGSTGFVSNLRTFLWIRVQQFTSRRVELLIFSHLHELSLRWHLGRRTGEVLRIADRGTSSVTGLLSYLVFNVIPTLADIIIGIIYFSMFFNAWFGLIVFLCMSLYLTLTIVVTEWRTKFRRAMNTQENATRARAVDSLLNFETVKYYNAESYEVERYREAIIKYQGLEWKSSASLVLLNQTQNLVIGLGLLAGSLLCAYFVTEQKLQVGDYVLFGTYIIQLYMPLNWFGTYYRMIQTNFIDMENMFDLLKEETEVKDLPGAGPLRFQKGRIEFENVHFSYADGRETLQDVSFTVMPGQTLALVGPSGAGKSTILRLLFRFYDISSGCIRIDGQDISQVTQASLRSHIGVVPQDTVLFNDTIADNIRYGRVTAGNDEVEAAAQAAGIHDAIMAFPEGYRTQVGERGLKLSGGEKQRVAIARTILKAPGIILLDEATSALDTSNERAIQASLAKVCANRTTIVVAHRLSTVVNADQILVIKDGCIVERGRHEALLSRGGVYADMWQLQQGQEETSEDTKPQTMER
Sequence of Beta-2 adrenergic receptor (Homo sapiens) (P07550 whole entry, looked up): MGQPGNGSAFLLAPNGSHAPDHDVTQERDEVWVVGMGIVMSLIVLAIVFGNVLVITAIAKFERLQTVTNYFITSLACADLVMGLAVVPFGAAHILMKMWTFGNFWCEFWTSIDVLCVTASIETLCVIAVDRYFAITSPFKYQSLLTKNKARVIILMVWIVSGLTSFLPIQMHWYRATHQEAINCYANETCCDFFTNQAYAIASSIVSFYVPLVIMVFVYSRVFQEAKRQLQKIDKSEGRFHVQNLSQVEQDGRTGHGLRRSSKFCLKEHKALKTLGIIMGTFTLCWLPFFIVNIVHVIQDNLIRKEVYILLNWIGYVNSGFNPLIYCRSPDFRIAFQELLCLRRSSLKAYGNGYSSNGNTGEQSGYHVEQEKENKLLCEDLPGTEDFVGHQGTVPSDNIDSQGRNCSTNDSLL

Take `CC[C@@H]1C(=O)OC[C@@H]1Cc1cncn1C`: in test [1], the percent of DMSO control GFP was 89.8% (inactive). Moreover, the figures for the GFP response vs DMSO in test [2] and in [4] were 144% (active) and 88% (inactive), respectively. Moreover, the percent response of DMSO control in [3] is 112% (inactive). The GFP response, % of DMSO in [5] was 86.3% (inactive). Also, the double positive events in test [6] was 65.5% and 68.4%. For the same compound, the vesicle binding response in [6] is 171% (inactive) and 339% (inactive). Further, the inhibition (commonly the change of the read-out against control, counted positive when it falls) in [7] was 13.2% (inactive) and 5.49% (inactive); in test [11], 14.2% (inactive) and -5.27% (inactive); in test [14], -1.2% (inactive) and -3.1% (inactive); in [15] it was -0.7% (inactive) and 0.7% (inactive); in [16] it was -1.2% (inactive) and 7% (inactive); in [18], 3% (inactive) and 12% (inactive). The superoxide response (% of plate) in test [8] was 82.6% (inactive) and 106% (inactive). The aptamer binding inhibition in [9] was 7% (inactive) and 4% (inactive). Besides, the response in [10] is 1.92% (inactive) and 3.7% (inactive); in test [12], -2.39% (inactive) and 0.38% (inactive). Further, in test [13], the binding (% of control) is 104% (inactive) and 95.6% (inactive). In addition, the efflux inhibition (fraction of control) in test [17] was 0.16 (inactive) and 0.05 (inactive). In addition, the differentiation response in test [19] was 14.7% (inactive) and 20.5% (inactive).

In turn, `CC1(C)CC(n2[nH]c(=O)c3c2NC(=O)CSC3c2ccccc2)CCO1` (stereo not given) displayed a GTP binding, percent of control in [20] of 86.2%.

Consider `COc1ccc(-c2cc(=NCCCCCC(=O)O)c3cc(C)ccc3o2)cc1`, for which the GTP binding, percent of control in test [20] worked out at 66.2%.

In the case of `O=C(O)c1cn(Cc2ccc(F)cc2)c2ccccc12`, the GTP binding, percent of control in test [20] is 112%.

`Cc1nc2c(=O)n(C)c(=O)nc-2n(C)n1` gave a GTP binding, percent of control in [20] of 98.5%.

Turning to `CCOc1ccc(C2SCC(=O)Nc3c2c(C)nn3C2CCOC(C)(C)C2)cc1` (stereo not given), in test [20], the GTP binding, percent of control was 150%.

`C[C@H](O)[C@H]1CC[C@H]2[C@@H]3CCC4=CC(=O)CC[C@]4(C)[C@H]3CC[C@]12C`: the percent of DMSO control GFP in test [1] is 98.9% (inactive). Moreover, the GFP response vs DMSO in [2] is 103% (inactive); in [4], 126% (inactive). Also, the percent response of DMSO control in test [3] is 91.3% (inactive). Besides, in test [5], the GFP response, % of DMSO is 89.6% (inactive). This compound also displayed a double positive events in [6] of 61%. In addition, the vesicle binding response in test [6] was 104% (inactive). Further, the inhibition in test [7] is 11% (inactive); in test [11] it was -3.68% (inactive); in test [14], -0.6% (inactive); in test [15], 0.2% (inactive); in test [16], 2.8% (inactive); in test [18] it was 9% (inactive). Moreover, the superoxide response (% of plate) in [8] was 106% (inactive). The aptamer binding inhibition in [9] is 0% (inactive). The response is -3.16% (inactive) in test [10] and -6.77% (inactive) in test [12]. For the same compound, in test [13], the binding (% of control) is 102% (inactive). Also, the efflux inhibition (fraction of control) in test [17] was -0.17 (inactive). Besides, the differentiation response in [19] was -4.57% (inactive).

`CC(C)C[C@H]1C(=O)N2CCCC2[C@]2(O)O[C@](NC(=O)[C@@H]3C=C4c5cccc6[nH]cc(c56)CC4N(C)C3)(C(C)C)C(=O)N12` (stereo not given in full): the percent of DMSO control GFP in [1] is 93.5% (inactive). Also, the figures for the GFP response vs DMSO in test [2] and in test [4] were 116% (inactive) and 79.2% (inactive), respectively. The percent response of DMSO control in test [3] was 96.6% (inactive). Also, the GFP response, % of DMSO in test [5] was 96.6% (inactive). Moreover, the double positive events in test [6] amounted to 61.2%. The vesicle binding response in [6] is 108% (inactive). The inhibition in [7] was -162% (inactive); in test [11] it was 4.91% (inactive); in [14], -7% (inactive); in [15], -1.6% (inactive); in [16] it was -34.6% (inactive); in test [18] it was 10% (inactive). Moreover, the superoxide response (% of plate) in test [8] was 94.2% (inactive). The aptamer binding inhibition in test [9] is 5% (inactive). The response is -35.9% (inactive) in test [10] and 3.06% (inactive) in test [12]. Besides, the binding (% of control) in test [13] was 109% (inactive). For the same compound, the efflux inhibition (fraction of control) in test [17] is 0.41 (inactive). In addition, the differentiation response in [19] was -6.55% (inactive).

The values above are taken from PubChem BioAssay.
